The text below walks through data of PubChem BioAssay AID492952 (Southern Research Specialized Biocontainment Screening …, 2010).

Usually inhibition stands for the relative decrease from the control value, in per cent.

Screen size: about 2,300 compounds; about 1,500 (65%) were called active. The set was probably picked from earlier hits. The list shows a part of the results. Entries with a potency or affinity are not part of this list. A number with no mark means an inactive call. How the calls were made is not given here.

This assay is described as follows: replicating M. tuberculosis growth inhibition, dose response, non-replicating M. tuberculosis project, H37Rv (AID 492952).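 Further: Mycobacterium tuberculosis grown in culture; growth inhibition read after a week of incubation; 0% = bacteria alone untreated and 100% = bacteria with high antibiotic.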 The note with it: series mostly up to 50 µM; inhibition: at the top concentration.
Turning to `CC(C)(C)c1ccc2c(c1)OC(C(=O)N/N=C\c1ccccn1)CO2` (stereo not drawn), the “inhibition” value was 23.2%.

In the case of `CCCOC(=O)c1cc(-c2ccc(C=O)o2)ccc1Cl`, the “inhibition” value is 5.73%.

In the case of `O=C(NNC(=O)C12CC3CC(CC(C3)C1)C2)c1cnccn1`, the “inhibition” value is 8.93%.

`O=C(COC(=O)CC12CC3CC(CC(C3)C1)C2)Nc1cccnc1Cl`: the “inhibition” value is 6.83%.

With `O=C(NC(=S)Nn1cnc2c(cnn2-c2ccccc2)c1=O)c1ccccc1`, the “inhibition” value was 0.77%.

As to `CCC(C)c1ccc(O)c(/C=N/O)c1` (stereo not drawn), the “inhibition” value was 5.4%.

As to `CSc1ccccc1C(=O)NCc1ccc(S(N)(=O)=O)cc1`, the “inhibition” value was 12.7%.

For `CCOc1cccc2cc(C(=O)NCc3ccccc3)c(=N)oc12`, the “inhibition” value is 6.68%.

Consider `O=C(CCC1CCCCC1)NCc1ccc(F)cc1`, for which the “inhibition” value was -2.73%.

Take `C/C(=N\NC(=O)c1ccc(CN2CCc3ccccc3C2)cc1)c1ccccc1O`: the “inhibition” value is 0.55%.

As to `O=C(Cc1ccc(F)cc1)Nc1ccc(Cl)cn1`, the “inhibition” value was -0.35%.

Consider `O=C(c1ccco1)N1CCN(c2ccc(F)cc2)CC1`, for which the “inhibition” value was 4.57%.

On to `O=C(NCCC1CCCC1)c1cccs1`, for which the “inhibition” value is -4.94%.

For `CC(=O)N1CCC(=NNC(=O)c2cccs2)CC1`, the “inhibition” value is 2.67%.

`O=C(COC(=O)CC1CCCC1)Nc1ccc(OC(F)F)cc1`: the “inhibition” value was -0.34%.

Turning to `N/C(=N\OC(=O)CC1CCCCC1)c1ccncc1`, the “inhibition” value is 1.58%.

With `O=C(COC(=O)C1CCCCC1)Nc1ccccc1OC(F)F`, the “inhibition” value is -25.5%.

With `Cc1ccc(CO/N=C/c2c(O)cc(C)oc2=O)cc1`, the “inhibition” value is 2.02%.

For the compound `O=C(Nc1ccccc1F)c1ccc(Br)o1`, the “inhibition” value was -3.44%.

As for `Cc1ccc(CCC(=O)Nc2ccccc2F)s1`, the “inhibition” value was 18.7%.

With `NC(=O)C1CCN(C2CC(=O)NC2=O)CC1` (stereo not drawn), the “inhibition” value is -5.72%.

Regarding `COc1ccc(OCCSc2nnc(Cc3cccc4ccccc34)n2N)cc1`, the “inhibition” value was -6.56%.

In the case of `N/C(=N\OC(=O)c1cccs1)c1ccccc1`, the “inhibition” value was 2.45%.

For the compound `CC1(C)CC(=O)C(C2NCCc3ccccc32)=C(O)C1` (stereo not drawn), the “inhibition” value is 4.03%.

As to `Cc1cc(C(=O)NNc2cc(Cl)ccc2Cl)no1`, the “inhibition” value was 7.55%.

For the compound `O=C(Nc1ccccc1F)c1ccc(CSc2ccccc2)o1`, the “inhibition” value was -1.3%.

With `CCCc1cc(C(=O)Nc2cccc(C(C)=O)c2)no1`, the “inhibition” value was -0.8%.

Take `C[C@@H]1CN=C2N(CCNC(=O)CCC3CCCCC3)[C@H](Cc3ccc(O)cc3)CN21`: the “inhibition” value was 6.51%.

Turning to `O=C(CN1CCC(Cc2ccccc2)CC1)NC(=O)NC1CCCCC1`, the “inhibition” value was 7.51%.

With `CC(C)[C@H]1CN=C2N(C[C@H](C)NC(=O)CCC3CCCCC3)[C@H](Cc3ccc(O)cc3)CN21`, the “inhibition” value is 0.35%.

Take `CCCC(=O)N1CCC(Cc2ccccc2)CC1`: the “inhibition” value was -6.45%.

For `COc1cc(C=O)ccc1OCCCCOc1ccccc1[N+](=O)[O-]`, the “inhibition” value was -2.84%.

Take `CCc1ccc(C2=C/C(=C/c3cccnc3)C(=O)O2)cc1`: the “inhibition” value was 1.91%.

For the compound `C/C(=N\Nc1ccc(Cl)cc1)c1c(O)cc(C)oc1=O`, the “inhibition” value is -6.6%.

As for `CN(C)c1ccc(NC(=O)COC(=O)c2cc(Cl)ccc2[N+](=O)[O-])cc1`, the “inhibition” value is 16.4%.

In the case of `Cn1cccc1/C=N\NC(=O)C1COc2ccccc2O1` (stereo not drawn), the “inhibition” value is 2.74%.

Regarding `O=C(Nc1cccc(Cl)c1)C1COc2ccccc2O1` (stereo not drawn), the “inhibition” value was 5.4%.

Regarding `O=C(Nc1ccc(Cl)cn1)C1COc2ccccc2O1` (stereo not drawn), the “inhibition” value is -9.66%.

In the case of `O=C(Nc1cccc([N+](=O)[O-])c1)C1COc2ccccc2O1` (stereo not drawn), the “inhibition” value was -1.31%.

Regarding `O=C(Nc1ccc([N+](=O)[O-])cc1)C1COc2ccccc2O1` (stereo not drawn), the “inhibition” value is -1.93%.

As for `CC(C)NC(=O)C1COc2ccccc2O1` (stereo not drawn), the “inhibition” value is 5.57%.

Take `COc1ccc2c([N+](=O)[O-])c(N3CCCC3)[nH]c2c1`: the “inhibition” value was 11.5%.

As for `CN(C)S(=O)(=O)Oc1ccc(C(=O)Nc2cccc(C(F)(F)F)c2)cc1`, the “inhibition” value is 0.37%.

As to `COc1ccc(NC(=O)COc2ccccc2)cc1Cl`, the “inhibition” value was 20%.

With `COC(=O)c1cccc(NC(=O)COc2cccc([N+](=O)[O-])c2)c1`, the “inhibition” value is 3.64%.

In the case of `C=C(C)C1Cc2cc3ccc(=O)oc3cc2O1` (stereo not drawn), the “inhibition” value was -6.72%.

With `COCCNC(=O)CC(=O)N/N=C/c1cccc(C(=O)OC)c1`, the “inhibition” value is -0.54%.

As to `O=C(COC(=O)CCC(=O)c1ccc(F)cc1)Nc1ccccc1`, the “inhibition” value is -0.44%.

In the case of `O=C(CCc1c[nH]c2ccccc12)Nc1ncccc1O`, the “inhibition” value was 4.85%.

In the case of `COc1cccc(NC(=O)COC(=O)Cc2ccc(Br)cc2)c1`, the “inhibition” value was 6.93%.

Regarding `CC(=O)c1ccc(NC(=O)C(Cc2ccccc2)n2cccc2)cc1` (stereo not drawn), the “inhibition” value was 1.69%.

Turning to `Cc1cc(C(=O)NNc2ccc(Cl)cc2)no1`, the “inhibition” value is 4.74%.

In the case of `COc1ccc(NC(=O)c2cc([N+](=O)[O-])ccc2O)cc1`, the “inhibition” value is 25.4%.

As for `Cc1ccc(CSCCNC(=O)c2cccc([N+](=O)[O-])c2)cc1`, the “inhibition” value is 26%.

As for `COc1ccc([C@@]2(O)c3c(ccc(CC=C(C)C)c3O)NC(=O)[C@@H]2OC)cc1`, the “inhibition” value was -7.91%.

As for `CN1/C(=C\C=N\NC(=O)c2cccnc2)C(C)(C)c2ccccc21`, the “inhibition” value was 17.1%.

For the compound `C/C(CC(=O)Nc1ccc(C)c(Cl)c1)=N\NC(=O)c1ccco1`, the “inhibition” value was 1.14%.

Turning to `CCc1cccc(OCCCn2ccnc2)c1`, the “inhibition” value is 2.96%.

Take `O=Cc1ccc(OC2OCCOC2Oc2ccc(C=O)cc2)cc1` (stereo not drawn): the “inhibition” value was 0.69%.

Consider `O=C(c1ccccc1[N+](=O)[O-])N1N=C(c2ccccc2)CC1(O)C(F)(F)F` (stereo not drawn), for which the “inhibition” value is -1.38%.

On to `CC1=NN(C(=O)c2ccc(Cn3nc(C)c(Br)c3C)cc2)C(O)(C(F)(F)F)C1` (stereo not drawn), for which the “inhibition” value is -4.33%.

For the compound `CC1=NN(C(=O)c2cc(C)nn2C)C(O)(C(F)(F)F)C1` (stereo not drawn), the “inhibition” value was -3.55%.

Turning to `CC1=NN(C(=O)c2ccoc2C)C(O)(C(F)(F)F)C1` (stereo not drawn), the “inhibition” value was 5.07%.

As for `Cc1cc(C)cc(NC(=O)COC(=O)CC2CCCC2)c1`, the “inhibition” value was 6.23%.

`O=C(CC1CCCCC1)NCc1ccccc1`: the “inhibition” value is -2.3%.

With `Cc1cc(Cl)ccc1NNC(=O)c1cccs1`, the “inhibition” value was 28%.

Consider `CCN1CCN(Cc2cc(C(C)(C)C)c(O)c(C(C)(C)C)c2)CC1`, for which the “inhibition” value is -3.19%.

Regarding `COc1cc(CNCCNC(=O)c2nonc2N)ccc1OCc1ccc(Cl)cc1`, the “inhibition” value is 18.4%.

In the case of `O=C(NNc1ccc([N+](=O)[O-])cc1)C1CC1c1ccccc1` (stereo not drawn), the “inhibition” value is 21.1%.

`CCOc1ccc(Cn2c(=O)oc3ccccc32)cc1`: the “inhibition” value was 4%.

Turning to `Cc1cccc(OCC(O)Cn2c(=N)n(Cc3ccccc3)c3ccccc32)c1` (stereo not drawn), the “inhibition” value was 10.8%.

Take `Cc1ccc(C(=O)N2N=C(CC(C)C)CC2(O)C(F)(F)F)o1` (stereo not drawn): the “inhibition” value is 4.03%.

For the compound `CCSc1nsc(NC(=O)Nc2ccc(F)cc2F)n1`, the “inhibition” value was 5.85%.

On to `O=C(C/C=N\OCc1ccc([N+](=O)[O-])cc1)Nc1ccc(Br)cc1`, for which the “inhibition” value is 17.8%.

For the compound `C=CCc1ccc2oc(C(=O)OCC)cc(=O)c2c1O`, the “inhibition” value was 7.41%.

In the case of `CCC1(O)CC(c2ccccc2)=NN1C(=O)c1ccccc1F` (stereo not drawn), the “inhibition” value was 6.6%.

For `COc1ccc(/C=N/NC(=O)C(=O)NCc2cccnc2)cc1OC`, the “inhibition” value is -6.15%.

With `O=Cc1ccnc(-c2ccc(OC(=O)c3ccco3)cc2)n1`, the “inhibition” value is 1.13%.
